Laboratory results reported in PubChem BioAssay.
Several values for one entry are separate records, joined by “and”; a condition that tells them apart may be missing. Equal values may be shown once. Activity calls are given as the source filed them. Rule as the data show it, unless noted: active = parasite load remaining mostly below about 12% (no sharp cut-off); inactive = mostly above about 10%. Peptide text beside a SMILES is read from it.

Experiments:
[1] = liver-stage malaria parasite growth inhibition, primary screen, cell-based, HepG2, luciferase luminescence, HepG2 viability (AID 624349);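 also: 100% = mean of DMSO negative control wells on the same plate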; settings: P. berghei liver stage in HepG2, luciferase luminescence, concentration not given here; parasite load remaining: stronger effect = lower value; viability: measured here: HepG2 viability without parasites
[2] = stimulators of nuclear beta-catenin in C2C12, primary screen, imaging, WNT3A-conditioned medium, mouse C2C12, NPC library (AID 1117326; in the data active = nuclear beta-catenin stimulation mostly above about 4.2%, no sharp cut-off; inactive = mostly below about 10%; also: reference of the scale not given here); settings: stronger effect = higher value

SMILES	parasite load remaining [1]	viability [1]	nuclear beta-catenin stimulation ([2]; at 10 µM)	nuclear beta-catenin stimulation ([2]; stimulation, at 2 µM)
Nc1ccc(S(=O)(=O)Nc2cnc3ccccc3n2)cc1	113% (inactive) and 43.6% (inactive)	98.9% and 97%	-0.3% (inactive)	0.7%
O=c1ccc2ccccc2o1	71% (inactive)	94.5%	-0.2% (inactive)	-0.6%
NS(=O)(=O)c1cc2c(cc1Cl)NC(CSCc1ccccc1)=NS2(=O)=O	72.5% (inactive) and 98.3% (inactive) and 56.3% (inactive)	97% and 76.2% and 98.6%	-0.6% (inactive)	0.7%
CCCCC(CC)CN1CN(CC(CC)CCCC)CC(C)(N)C1 (centres undefined)	136% (inactive) and 95.8% (inactive) and 66.4% (inactive)	98.8% and 69.2% and 87.2%	-4.8% (inactive)	3.6%
C[C@H](N)[C@H](O)c1cccc(O)c1	9.16% (inactive) and 99.4% (inactive) and 51.4% (inactive)	46.8% and 91.2% and 209%	-0.7% (inactive)	-0.1%
Oc1c(I)cc(I)c2cccnc12	92.2% (inactive) and 20.2% (inactive)	77.1% and 92.8%	0.7% (inactive)	1%
COC(=O)N/N=C/c1c[n+]([O-])c2ccccc2[n+]1[O-]	174% (inactive) and 86.3% (inactive) and 64.3% (inactive)	93.9% and 108% and 125%	1.7% (inactive)	5.8%
Cc1c(N(C)C)c(=O)n(-c2ccccc2)n1C	18.2% (inactive) and 103% (inactive) and 38% (inactive)	52.4% and 97.7% and 84.1%	2.9% (inactive)	0.6%
O=c1oc2cc(O)ccc2s1	62.7% (inactive)	88.6%	-2.6% (inactive)	0.6%
CNC[C@H](O)[C@@H](O)[C@H](O)[C@H](O)CO	64.5% (inactive)	224%	-1.8% (inactive)	-1.1%
COc1ccc(C2C(=O)c3ccccc3C2=O)cc1	126% (inactive) and 58.9% (inactive)	68.9% and 89%	1.8% (inactive)	1.4%
CCCCc1ccc2nc(NC(=O)OC)[nH]c2c1	83.6% (inactive)	85.5%	81.2% (active)	61.1%
CCCCOc1ccc(OCCCN2CCOCC2)cc1	92% (inactive) and 117% (inactive) and 30.7% (inactive)	109% and 67.4% and 85.2%	1.4% (inactive)	0.4%
Cc1cnc(C(=O)O)c[n+]1[O-]	22.9% (inactive)	79.5%	2.4% (inactive)	1.1%
COC(=O)[C@H](Cc1ccccc1)NC(=O)[C@@H](N)CC(=O)O (H-Asp-Phe-OMe)	156% (inactive) and 74.6% (inactive)	84.2% and 212%	4.5% (inactive)	1.1%
Cc1[nH]c(C)c(Cl)c(=O)c1Cl	132% (inactive) and 21.1% (inactive) and 5.5% (inactive)	78.8% and 117% and 80.5%	1.4% (inactive)	0.4%
Oc1cccc(O)c1	91.2% (inactive) and 38.4% (inactive)	77.8% and 101%	-0.3% (inactive)	0.3%
CC(=O)Nc1ccc(S(=O)(=O)Nc2ccc([N+](=O)[O-])cc2)cc1	152% (inactive) and 62.3% (inactive)	92.2% and 117%	1.1% (inactive)	1.4%
CC(=O)Nc1ccc(OCC(O)CNC(C)C)cc1 (centres undefined)	80.4% (inactive) and 87% (inactive) and 55.4% (inactive)	110% and 75.8% and 108%	0.5% (inactive)	1.7%
Cn1c(=O)c2c(ncn2CCO)n(C)c1=O	29.7% (inactive) and 108% (inactive)	47.6% and 91.1%	2.5% (inactive)	1.4%
O=C(O)CCC(=O)Nc1ccc(S(=O)(=O)Nc2nccs2)cc1	92.2% (inactive) and 146% (inactive) and 21.3% (inactive)	97.3% and 69.1% and 82.2%	-0.6% (inactive)	0.6%

SMILES	parasite load remaining [1]	viability [1]	nuclear beta-catenin stimulation ([2]; at 10 µM)	nuclear beta-catenin stimulation ([2]; stimulation, at 2 µM)
CC1(C)O[C@@H]2C[C@H]3[C@@H]4C[C@H](F)C5=CC(=O)CC[C@]5(C)[C@H]4[C@@H](O)C[C@]3(C)[C@]2(C(=O)CO)O1	156% (inactive)	105%	-1.9% (inactive)	4%
Cc1cc(C)nc(NS(=O)(=O)c2ccc(N)cc2)n1	78.5% (inactive) and 292% (inactive) and 25.7% (inactive)	96.6% and 70.6% and 93.3%	0.2% (inactive)	0.2%
CC(=O)Nc1ccccc1	92.8% (inactive) and 37.4% (inactive)	71.9% and 93.5%	5.2% (inactive)	1.4%
CN1CCC(OC(c2ccccc2)c2ccccc2)CC1	97.1% (inactive) and 89.2% (inactive) and 61.4% (inactive)	96.1% and 75.8% and 94.2%	0.7% (inactive)	1.6%
Cc1cc(CC(=O)O)n(C)c1C(=O)c1ccc(Cl)cc1	103% (inactive) and 101% (inactive) and 54.3% (inactive)	94.3% and 67.7% and 106%	-0.6% (inactive)	1.7%
Nc1cc(-c2ccncc2)c[nH]c1=O	103% (inactive)	98.5%	0.5% (inactive)	1.7%
COc1ccc(C(=O)c2ccccc2)c(O)c1	175% (inactive) and 149% (inactive) and 68.3% (inactive)	96.8% and 72.8% and 91.5%	1.5% (inactive)	1%
Cc1cc(C(C)(C)C)c(O)c(C(C)(C)C)c1	72.6% (inactive)	95.9%	1.4% (inactive)	0.1%
Cc1cc2cc3c(C)cc(=O)oc3c(C)c2o1	179% (inactive) and 284% (inactive) and 171% (inactive)	95.9% and 75.4% and 91.9%	2.9% (inactive)	0.1%
CC(C)(C)CC(C)(C)c1ccc(O)c(Cc2ccc(Cl)cc2Cl)c1	157% (inactive)	83.5%	0.1% (inactive)	6.3%
C[C@]12CC[C@@H]3c4ccc(O)cc4CC[C@H]3[C@@H]1C[C@@H](O)[C@@H]2O	68.5% (inactive) and 32.3% (inactive)	70% and 67.5%	4.3% (inactive)	3%
O=C(O)CN1C(=O)c2cccc3cccc(c23)C1=O	30.8% (inactive)	96.3%	-0.2% (inactive)	0.9%
CC(NCCC(c1ccccc1)c1ccccc1)c1ccccc1 (centres undefined)	-2.42% (inactive) and 196% (inactive) and 56% (inactive)	7.6% and 63.1% and 81.9%	27.6% (inactive)	-0.2%
O=C(O)c1ccccc1C(=O)Nc1ccc(S(=O)(=O)Nc2nccs2)cc1	89% (inactive) and 53.5% (inactive) and 22.8% (inactive)	103% and 81.4% and 87.5%	0.8% (inactive)	0.7%
CCOC(=O)c1ccc(N)cc1	108% (inactive) and 105% (inactive) and 49.4% (inactive)	103% and 76.4% and 98.1%	0.3% (inactive)	1.2%
Cc1nnc(NS(=O)(=O)c2ccc(N)cc2)s1	77.8% (inactive) and 214% (inactive) and 50.9% (inactive)	95.4% and 74.4% and 104%	-0.1% (inactive)	1.2%
C[C@]12CCC(=O)C=C1C=C[C@@H]1[C@@H]2CC[C@@]2(C)[C@H]1CC[C@@]21CCC(=O)O1	17.5% (inactive)	73%	2.7% (inactive)	1.9%
Cc1cc(O)cc(C)c1Cl	69.1% (inactive) and 37.2% (inactive)	76.7% and 78.6%	-0.1% (inactive)	2%
CCCCN(CCCC)CCC(O)c1cc2c(Cl)cc(Cl)cc2c2cc(C(F)(F)F)ccc12 (centres undefined)	57.2% (inactive)	69.5%	5.2% (inactive)	0.7%
Cc1cc(C)cc(OCC2CNC(=O)O2)c1 (centres undefined)	135% (inactive) and 58.1% (inactive)	90% and 111%	-0.1% (inactive)	0.2%
